Data published in PubChem BioAssay AID651582 (Sanford-Burnham Center for Chemical Genomics, 2012).
Hit rate of the full screen: of about 230,000 compounds, about 1,500 (0.65%) were called active.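 How the source made its calls: active means pattern-corrected inhibition of lipid staining of at least 50% with the nuclear-stain viability signal not falling by more than 50%; inactive means the rest, inconclusive results apart.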 The entries come from a sample that favours actives as a whole.

assay: TAG lipid buildup reduction in H9c2 cells – cell-based, uHTS, fluorescence, primary screen (AID 651582); conditions: Nile Red lipid (TAG) fluorescence, at 12.5 µM, cells loaded with 200 µM oleic acid; DAPI nuclei signal change (viability), lower = more cytotoxic: measured here: DAPI nuclei count viability; inhibition: stronger effect = higher value;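 on inhibition: 0% = DMSO wells and 100% = triacsin C control wells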

Row | SMILES | DAPI nuclei signal change (viability), lower = more cytotoxic [%] | inhibition
1 | CC(=O)NC(c1cccc(F)c1)c1nc(-c2cccc(F)c2)cs1 (stereo not given) | 2.1 | -15.8% (inactive)
2 | COc1ccc(-c2ccc(CN3C(CC(C)C)C(=O)N(Cc4cn(CC5CCCCC5)nn4)CCS3(=O)=O)cc2)cn1 (stereo not given) | -15.9 | 31% (inactive)
3 | O=C(Nc1cc2c3c(c1)C1CCCC1CN3CC1CCCC21)c1ccc([N+](=O)[O-])cc1 (stereo not given) | -11.5 | 53.3% (active)
4 | Cc1ccc(NC(=O)CN(C)C(=O)c2ccc(Cl)c(S(=O)(=O)NCc3ccco3)c2)cc1 | -5.08 | 12.3% (inactive)
5 | O=C(O)c1ccc(NN=CC2=C(N3CCOCC3)/C(=C/c3ccccc3)CC2)cc1 | 1.8 | 2.29% (inactive)
6 | CCOC(=O)C1(C)CCCN(C(=O)c2cccc(Cl)c2)C1 (stereo not given) | 4.05 | -18.8% (inactive)
7 | COc1ccc(CCNC(=O)CCCCn2c(=O)[nH]c3ccccc3c2=O)cc1OC | -8.64 | 21.8% (inactive)
8 | Cc1cccc(NC(=O)c2ccc([N+](=O)[O-])o2)c1 | -57.9 | 80.8% (inactive)
9 | CC1(C(=O)NCc2ccc(F)c(F)c2)Cc2c(-c3ccc4c(c3)OCO4)ccnc2O1 (stereo not given) | -30.3 | 36.2% (inactive)
10 | COc1ccc(S(=O)(=O)N(C)C)cc1NC(=O)COC(=O)c1n[nH]c2ccccc12 | -4.57 | 4.68% (inactive)
11 | Cc1ccc(N(Cc2ccccc2O)C(=O)c2ccccc2F)cc1 | 2.35 | -3.73% (inactive)
12 | CS(=O)(=O)/C(C#N)=C/c1cccn1S(=O)(=O)c1ccc([N+](=O)[O-])cc1 | 8.58 | -3.62% (inactive)
13 | COc1ccc(/C=C2/CCCc3ccccc3C2=O)cc1 | -45.7 | 59.8% (active)
14 | Cn1c(CCN2CCN(c3ccccn3)CC2)nc2cc(NS(=O)(=O)c3ccc(F)cc3)ccc21 | 6.59 | -5.66% (inactive)
15 | Cc1onc(NC(=O)c2ccc([N+](=O)[O-])o2)c1Br | -38.7 | 59.1% (active)
16 | CCOC(=O)/C=c1\s/c(=C\c2ccccc2OC)c(=O)n1CC(=O)N1CCOCC1 | -2.84 | 8.35% (inactive)
17 | CCCC(=O)Nc1nc2ccc(NC(=O)c3c(F)c(F)c(OC)c(F)c3F)cc2s1 | -22.6 | 70% (active)
18 | COc1ccc(C(=O)OCC(=O)Nc2cc(C)on2)cc1F | -5.17 | 7.73% (inactive)
19 | C=C(C)C(=O)O[C@H]1C/C(C)=C\C(=O)/C=C(\C)[C@H](O)[C@@H]2OC(=O)C(=C)[C@@H]21 | -49.2 | 51.2% (active)
20 | Cc1cc(Oc2ccccc2)nc(N2CCOCC2)n1 | 6.77 | -9.8% (inactive)
21 | CCOC(=O)c1cc(-c2sc(NC(=O)c3ccccc3)nc2C)n(Cc2ccccc2)n1 | -2.4 | 44.7% (inactive)
22 | CN1CCN(c2ccc(NC(=O)COc3ccc(Cl)cc3Cl)cc2)CC1 | 3.32 | -1.69% (inactive)
23 | COc1cc(Cn2c3ccc(NC(=O)CC(C)c4ccccc4)cc3c(=O)n2C)ccc1F (stereo not given) | 6.84 | 4.12% (inactive)
24 | COC(=O)c1ccc(SCc2ccccc2)nc1 | 0.616 | -5.84% (inactive)
25 | CCCn1nnc2sc3c(c2c1=O)CCC(C)C3 (stereo not given) | 3.37 | 0.861% (inactive)
26 | CCOc1ccc(-n2c(O)c(/C=N/Nc3nnc(C)c(=O)[nH]3)c3ccccc3c2=O)cc1 | 5.58 | -10.7% (inactive)
27 | CC(=O)Nc1cccc(-c2ccnc3c2CC(C)(C(=O)NCc2ccco2)O3)c1 (stereo not given) | -40.5 | 43.4% (inactive)

Row | SMILES | DAPI nuclei signal change (viability), lower = more cytotoxic [%] | inhibition
28 | CC(=O)c1cccc(-c2cnc3c(NC=O)cc(-c4cccc(C(=O)N(C)C)c4)cn23)c1 | -7.72 | 11.7% (inactive)
29 | O=C(Cn1cnc2c(OCc3ccccc3)ncnc21)NCCCn1ccnc1 | 9.45 | -7.19% (inactive)
30 | CN(C)S(=O)(=O)c1cccc(NC(=S)NCc2ccc3c(c2)OCO3)c1 | 8.91 | -12.9% (inactive)
31 | COc1ccc(OC)c(/C=C/C(=O)c2ccc3c(c2)OCO3)c1 | 4.46 | 9.85% (inactive)
32 | O=C(NCCO)c1cccc(-c2cccc3nccn23)c1 | 4.67 | -6.44% (inactive)
33 | O=C(CSc1nc2ccc(Nc3nc(N4CCOCC4)nc(N4CCOCC4)n3)cc2s1)NCc1ccco1 | -0.911 | 54.6% (active)
34 | COC(=O)c1ccc(C)c(NC(=O)Cn2c(C)csc2=O)c1 | 5.24 | -8.36% (inactive)
35 | COc1ccc(-c2ccc3c(c2)C2CC3CCN2CCC#N)cc1 (stereo not given) | 3.73 | -6.07% (inactive)
36 | Oc1cccc2cc(-c3ccncc3)cnc12 | -33.8 | 56.3% (active)
37 | COc1ccc2sc(-c3ccc(S(C)(=O)=O)cc3)c(-c3ccc(C(N)=O)cc3)c2c1 | -5.68 | 33.1% (inactive)
38 | CC1=C(C(=O)Nc2cccc(C(=O)NCC(C)c3ccccc3)c2)SCCO1 (stereo not given) | -4.49 | 4.45% (inactive)
39 | Cc1ccc(Sc2cc(N3CCOCC3)nc(-c3ccccc3)n2)cc1 | -0.706 | 55.1% (active)
40 | CCCCNc1c(-c2ccc(OC)c(Sc3ccc(OC)cc3)c2)nc2ccc(Cl)cn12 | 65.8 | 11.1% (inactive)
41 | COc1ccccc1Nc1nc(N)nc(CN(C)C2CCCCC2)n1 | -2.24 | -18.7% (inactive)
42 | CN1OC[C@@H]2CN[C@H](c3ccc(-c4ccccc4)cc3)C[C@@H]21 | -19.9 | 37.5% (inactive)
43 | CC1(C(=O)NCc2ccco2)Cc2c(-c3ccc4c(c3)OCO4)ccnc2O1 (stereo not given) | -35.6 | 52.2% (active)
44 | CN(C)CC(O)COc1ccc(C(C)(C)c2ccc(OCC(O)CN(C)C)cc2)cc1 (stereo not given) | 20 | 50.5% (active)
45 | COc1ccc(NC(=O)C2Cc3c(-c4ccc5c(c4)OCO5)ccnc3O2)cn1 (stereo not given) | -129 | 146% (inactive)
46 | O=C1c2ccccc2C(=O)c2c1cccc2N1CCN(Cc2ccccc2)CC1 | 4.09 | 114% (active)
47 | COc1ccc(NC(=O)c2cc(-c3ccc(C)cc3)on2)cc1 | 4.01 | -3.75% (inactive)
48 | COc1ccc(CC(=O)Nc2ccc(-c3nnc(-c4ccc(C)cc4)o3)cc2)cc1 | 2.81 | 59.2% (active)
49 | COc1ccc(-c2cc(NC=O)c3ncc(-c4ccccc4)n3c2)cc1OC | -14.8 | 19.6% (inactive)
50 | CCCn1c(N)c(C(=O)CSc2nnc3n2CCCCC3)c(=O)[nH]c1=O | 5.45 | -8.3% (inactive)
51 | COc1ccccc1-n1c(=S)[nH]c2c(sc(=S)n2-c2ccc(C)cc2C)c1=O | -48.2 | 65.4% (active)
52 | CCN(CC)CCN(C(=O)c1ccc2c(c1)CCCC2)c1nc2c(OC)cccc2s1 | 40 | -1.62% (inactive)
53 | O=C(CCl)NNc1nc(-c2ccccc2)c2cc(Cl)ccc2n1 | -5.54 | 4.04% (inactive)
54 | COc1ccc(-c2sc3ccc(OC)cc3c2C#Cc2ccccn2)cc1 | 5.72 | 13.1% (inactive)

Row | SMILES | DAPI nuclei signal change (viability), lower = more cytotoxic [%] | inhibition
55 | COc1ccc(Oc2c(Cl)cnn(-c3ccccc3)c2=O)cc1 | 2.85 | -4.37% (inactive)
56 | O=C1/C(=C/c2cccs2)CCc2ccccc21 | 3.51 | -10.1% (inactive)
57 | CNC(=O)c1ccc(NC(=O)c2cccc(C(F)(F)F)c2)cc1 | -4.98 | -1.2% (inactive)
58 | COc1cccc2sc(N(CCCN(C)C)C(=O)C(c3ccccc3)c3ccccc3)nc12 | -45.3 | 117% (active)
59 | CC1=C(C(=O)N(C)C)CC(CC(=O)NCCc2ccccn2)C(=O)N1CCC1=CCCCC1 (stereo not given) | -8.79 | -1.46% (inactive)
60 | CC(C)C(=O)N1CCN(c2nc(-c3ccccc3)c3c(c2C#N)CC(C)(C)OC3)CC1 | 5.61 | 6.61% (inactive)
61 | O=C(Nc1nc(-c2ccncc2)cs1)C1COc2ccccc2O1 (stereo not given) | -38.7 | 50.4% (active)
62 | CC[C@]12c3[nH]c4ccc(OC)cc4c3CCN1C(=O)C(CC(=O)NCc1ccco1)C[C@@H]2C(=O)N1CCN(C(=O)C2CC2)CC1 (stereo not given in full) | -9.73 | 7.93% (inactive)
63 | CC(=O)c1sc(NC(=O)c2ccc(C)cc2)nc1C | -3.26 | -5.37% (inactive)
64 | Cc1ccccc1Nc1nnc(C)c(=O)[nH]1 | 1.64 | -16.3% (inactive)
65 | CCS(=O)(=O)c1cc([N+](=O)[O-])c(Sc2ccccc2N)s1 | -4.87 | 14.6% (inactive)
66 | O=C(CCN1CCN(C/C=C/c2ccccc2)CC1)Nc1cccc(F)c1 | 11.8 | 13.2% (inactive)
67 | O=C(Nc1nc2c(F)cc(F)cc2s1)C1COc2ccccc2O1 (stereo not given) | -6.26 | -0.591% (inactive)
68 | Cc1cccc(NC(=O)CN2C(=O)c3ccccc3C2=O)c1C | 2.88 | -5.58% (inactive)
69 | COc1ccc(CNC(=O)C[C@H]2C[C@H](C(=O)N3CCOCC3)[C@@]3(CCC4CCCC4)c4[nH]c5ccc(Cl)cc5c4CCN3C2=O)cc1OC | 0.251 | 63.8% (active)
70 | CC(C)CC1C(=O)N(Cc2cn(CC3CCCCC3)nn2)CCS(=O)(=O)N1Cc1ccc(-c2ccc(Cl)cc2)cc1 (stereo not given) | -4.47 | 46.5% (inactive)
71 | COC(=O)c1ccc(-c2c(-c3ccccc3)ncc3cc(OC)c(OC)cc23)cc1 | -46.2 | 70.6% (active)
72 | Nc1nnc(SCC(=O)Nc2ccc3nc(SCC(=O)Nc4ccccc4)sc3c2)s1 | -9.1 | -21.4% (inactive)
73 | CC(C)C[C@H](CO)Nc1nc(N(C)c2cccc(Cl)c2)c2ncn(C(C)C)c2n1 | -1.92 | -3.43% (inactive)
74 | COCCNc1ncnc2c1ncn2[C@H]1CN(CCN2CCOCC2)C[C@@H](CO)O1 | -0.911 | 0.573% (inactive)
75 | O=C(O)c1ccccc1-c1cccc2nncn12 | 3.23 | -1.16% (inactive)
76 | O=C(O)c1ccc([N+](=O)[O-])cc1Sc1ccsc1 | -1.85 | -10.5% (inactive)
77 | CN(C)CCCN(C(=O)COc1ccccc1)c1nc2c(Cl)cccc2s1 | -0.936 | 15.4% (inactive)
78 | CCOC(=O)C1CCCN(C(=O)c2ccc(C)c(S(=O)(=O)N3CCCCC3)c2)C1 (stereo not given) | 0.656 | -11.3% (inactive)
79 | COc1ccc(S(=O)(=O)N2CCCCC2c2cc(C(=O)NCc3ccc(F)cc3)no2)cc1 (stereo not given) | -7.14 | 11.8% (inactive)
80 | COc1ccc(NC(=O)CNc2cc(S(=O)(=O)N3CCOCC3)ccc2N2CCOCC2)c(OC)c1 | 15.7 | -15.8% (inactive)
